Data reported in ChEMBL document CHEMBL3433997, “St. Jude Leishmania screening dataset” (2016).

What follows are compounds tested against Solute carrier family 2, facilitated glucose transporter member 1 (Homo sapiens) (UniProt P11166) (assay: ST_JUDE_LEISH: Cytotoxicity at 2uM final concentration against transgenic Leishmania Mexicana promastigotes LmGLUT1 that are glucose transport deficient and complemented with the human glucose transporter GLUT1. Activity is measured by DNA content using SYBR green in vitro).
Chain of Solute carrier family 2, facilitated glucose transporter member 1 (Homo sapiens) (P11166 whole entry): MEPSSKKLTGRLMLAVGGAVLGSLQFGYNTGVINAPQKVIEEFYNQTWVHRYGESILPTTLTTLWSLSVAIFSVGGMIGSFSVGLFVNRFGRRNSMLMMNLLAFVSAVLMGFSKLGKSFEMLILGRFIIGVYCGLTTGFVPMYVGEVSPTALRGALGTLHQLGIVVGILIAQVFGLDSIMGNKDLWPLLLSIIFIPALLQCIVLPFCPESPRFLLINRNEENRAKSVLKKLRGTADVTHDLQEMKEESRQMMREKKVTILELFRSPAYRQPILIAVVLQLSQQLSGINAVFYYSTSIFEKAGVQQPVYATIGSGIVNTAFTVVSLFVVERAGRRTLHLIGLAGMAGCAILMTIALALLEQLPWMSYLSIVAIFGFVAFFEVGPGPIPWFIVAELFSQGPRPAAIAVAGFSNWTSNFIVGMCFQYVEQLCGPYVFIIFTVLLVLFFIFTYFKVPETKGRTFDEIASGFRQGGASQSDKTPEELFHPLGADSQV
Type: functional
Work on CCOc1ccc(-c2nonc2NC(=O)c2ccc(OC)cc2)cc1OCC yielded an inhibition of -1.17%.
CC(C)(C)c1ccc(Cn2c(=N)n(CC(=O)c3ccc(-c4ccccc4)cc3)c3ccccc32)cc1 gave an inhibition of 0.71%.
COc1cc(CNc2ccc(N3CCCC3)cc2)cc(Cl)c1OC was tested, and the inhibition was -2.15%.
In the case of CCCc1cc(OC)c(CC2c3cc(O)c(C)cc3CCN2C)cc1OC (stereo not given), the inhibition is reported as -2.27%.
Cc1ccc(CNC(=O)[C@H](CCCN)Nc2cc(C)nc(Nc3ccccc3)n2)cc1 was tested, and the inhibition was 6.17%.
Work on COc1cccc(NC(=O)[C@H](C)n2c(=O)[nH]c3ccccc3c2=O)c1 yielded an inhibition of 10.9%.
C[C@H](Cc1ccc(CCc2ccc(C[C@@H](C)NC[C@H](O)c3cccc(Cl)c3)cc2)cc1)NC[C@H](O)c1cccc(Cl)c1 was tested, and the inhibition was 59.1%.
With O=C1OC(c2ccccc2)(c2ccccc2)CN1CC1CCN(Cc2ccc(O)c(Cl)c2)CC1 the inhibition was 70%.
With N#Cc1ccc(-c2ccc(OCC(O)CN3CCCN(Cc4cccc(O)c4Cl)CC3)cc2)cc1 (stereo not given) the inhibition was 4.04%.
O=C(Nc1ccc(Br)c(Cl)c1)c1cc([N+](=O)[O-])cc2cn[nH]c12 gave an inhibition of -0.11%.
In the case of Cc1ccc(C(=O)Nc2ccc(C)c(OC3CCN(Cc4ccco4)C3)c2)cc1 (stereo not given), the inhibition is reported as 0.19%.
For COc1ccc(-c2ccc(CNC3Cc4ccccc4C3)cc2)cc1S(=O)(=O)NCCN1CCCC1, the inhibition was 1.48%.
With CCOCn1c(-c2ccccc2)cc2c3c(N)nc(N)nc3ccc21 the inhibition was 98.3%.
CCN(C)C(=O)n1ncc2c3c(N)nc(N)nc3ccc21 showed an inhibition of 3.44%.
With Cc1nc(C)c(-c2ccc(Oc3cc(Cl)cc(Cl)c3)cc2)c(O)c1Br the inhibition was 1.01%.
With CCCC(C)Nc1nc(C)cc(NCCC(=O)Nc2ccccc2)n1 (stereo not given) the inhibition was 6.84%.
CNCCNCc1ccc(-c2ccc(-c3nc4cc(C(F)(F)F)ccc4[nH]3)cc2)cc1 gave an inhibition of -0.49%.
CCOC(=O)CCCCCNC[C@H](O)c1ccccc1 gave an inhibition of -1.32%.
CC(=O)c1cccc(NC(=O)C2c3ccccc3C(=O)N(CC(C)C)C2c2cccs2)c1 (stereo not given) showed an inhibition of -0.21%.
For CC(=O)N(Cc1ccc(CC(C)NCCc2cccc(Cl)c2)cc1)Cc1ccc(CC(C)NCCc2cccc(Cl)c2)cc1 (stereo not given), the inhibition was 83.6%.
NCc1ccc(CNCc2cccc(-c3cccc(-c4nc5cc(F)ccc5[nH]4)c3)c2)cc1 gave an inhibition of 9.71%.
CCn1c(SCc2ccccc2)nc2c1c(=O)[nH]c(=O)n2C showed an inhibition of -0.07%.
With Cc1nc(-c2cccc(Nc3nccc(NCC(O)c4ccc(C(F)(F)F)cc4)n3)c2)cs1 (stereo not given) the inhibition was 1.28%.
For c1cc(CNCCc2ccncc2)cc(-c2cccc(-c3nc4ccccc4[nH]3)c2)c1, the inhibition was 13.1%.
For CC1CN(Cc2ccc(-c3ccc(-c4nc5ccccc5[nH]4)cc3)cc2)CC(C)O1 (stereo not given), the inhibition was 6.34%.
CCCCCCCCN1CCCN(C(=O)c2cccc(NC(=O)Nc3ccc4ccccc4c3)c2)CC1 was tested, and the inhibition was 0.2%.
O=C(Nc1ccc(C(=O)Oc2ccc(-c3ccccc3)cc2)cc1)N[C@@H](Cc1ccc(O)cc1)C(=O)NC1CCN(Cc2ccc(O)cc2)C1 (stereo not given in full) gave an inhibition of 2.56%.
Cc1cc(Nc2ccc(O)cc2)nc2cccc(O)c12 was tested, and the inhibition was 2.06%.
Compound COc1cc(F)c2nccc([C@@H](O)CN3CCC(NCc4ccc5c(n4)NC(=O)CS5)C(F)C3)c2c1 (stereo not given in full) has an inhibition of 3.18%.
Fc1cccc(Nc2nc(NCc3ccc(OCc4ccccc4)cc3)nc(Nc3cccc(F)c3)n2)c1 gave an inhibition of 11.8%.
Work on CCc1c[nH]c2c(N(c3ccccc3)S(C)(=O)=O)cc(C(=O)N[C@@H](Cc3ccccc3)[C@H](O)CNCc3cccc(C(F)(F)F)c3)cc12 yielded an inhibition of 1.52%.
CCN(CC)CCOc1ccc(C(O)(C#CC(O)(c2ccc(Br)cc2)c2ccc(OCCN(CC)CC)cc2)c2ccc(Br)cc2)cc1 (stereo not given) was tested, and the inhibition was 4.97%.
Work on c1cc2[nH]c(CCc3nc4cc(C5=NC6CCCCC6N5)ccc4[nH]3)nc2cc1C1=NC2CCCCC2N1 (stereo not given) yielded an inhibition of 19.7%.
For O=c1cc(NCCCNC(CNCCc2ccccc2)c2cc(Br)cc(Br)c2)[nH]c2ccccc12 (stereo not given), the inhibition was 2.57%.
In the case of Oc1ccc2nc(NCCCc3ccccc3)nc(NCCc3ccccc3)c2c1, the inhibition is reported as 3.71%.
Compound CC(C)(C)C(=O)Nc1ccc(N2CCN(C(c3ccccc3)c3ccccc3)CC2)c(Cl)c1 has an inhibition of 8.85%.
CC(C)Oc1ccc(N2CCN(CCCCNC(=O)c3ccc(NC(=O)c4ccc(Cl)cc4)cc3)CC2)c(OC(C)C)c1 was tested, and the inhibition was 1.62%.
Compound CC1(C)NC(N)=NC(=N)N1OCCOc1cccc(C(F)(F)F)c1 has an inhibition of 1.04%.
In the case of c1ccc2c(Nc3ccc(OCCOCCOc4ccc(Nc5c6ccccc6nc6ccccc56)cc4)cc3)c3ccccc3nc2c1, the inhibition is reported as -2.9%.
In the case of Cc1oc(-c2cccc(Oc3ccccc3)c2)nc1CN(Cc1cnn(C)c1)C(C)C, the inhibition is reported as 1.56%.

Each compound was assayed against Hexose transporter 1 (Plasmodium falciparum) (UniProt O97467) (assay: ST_JUDE_LEISH: Cytotoxicity at 2uM final concentration against transgenic Leishmania Mexicana promastigotes LmPfHT that are glucose transport deficient and complemented with the Plasmodium falciparum hexose transporter. Activity is measured by DNA content using SYBR green in vitro).
Type: functional
CCOc1ccc(-c2nonc2NC(=O)c2ccc(OC)cc2)cc1OCC was tested, and the inhibition was 4.75%.
CC(C)(C)c1ccc(Cn2c(=N)n(CC(=O)c3ccc(-c4ccccc4)cc3)c3ccccc32)cc1 gave an inhibition of -0.1%.
COc1cc(CNc2ccc(N3CCCC3)cc2)cc(Cl)c1OC showed an inhibition of -4.72%.
CCCc1cc(OC)c(CC2c3cc(O)c(C)cc3CCN2C)cc1OC (stereo not given) gave an inhibition of -4.03%.
For Cc1ccc(CNC(=O)[C@H](CCCN)Nc2cc(C)nc(Nc3ccccc3)n2)cc1, the inhibition was 5.71%.
Compound COc1cccc(NC(=O)[C@H](C)n2c(=O)[nH]c3ccccc3c2=O)c1 has an inhibition of 14.1%.
C[C@H](Cc1ccc(CCc2ccc(C[C@@H](C)NC[C@H](O)c3cccc(Cl)c3)cc2)cc1)NC[C@H](O)c1cccc(Cl)c1 was tested, and the inhibition was 10.7%.
Work on O=C1OC(c2ccccc2)(c2ccccc2)CN1CC1CCN(Cc2ccc(O)c(Cl)c2)CC1 yielded an inhibition of 70.4%.
N#Cc1ccc(-c2ccc(OCC(O)CN3CCCN(Cc4cccc(O)c4Cl)CC3)cc2)cc1 (stereo not given) showed an inhibition of 0.72%.
With O=C(Nc1ccc(Br)c(Cl)c1)c1cc([N+](=O)[O-])cc2cn[nH]c12 the inhibition was -0.77%.
Cc1ccc(C(=O)Nc2ccc(C)c(OC3CCN(Cc4ccco4)C3)c2)cc1 (stereo not given) was tested, and the inhibition was 1.86%.
For COc1ccc(-c2ccc(CNC3Cc4ccccc4C3)cc2)cc1S(=O)(=O)NCCN1CCCC1, the inhibition was 3.39%.
With CCOCn1c(-c2ccccc2)cc2c3c(N)nc(N)nc3ccc21 the inhibition was 100%.
In the case of CCN(C)C(=O)n1ncc2c3c(N)nc(N)nc3ccc21, the inhibition is reported as 4.56%.
Cc1nc(C)c(-c2ccc(Oc3cc(Cl)cc(Cl)c3)cc2)c(O)c1Br was tested, and the inhibition was 2.38%.
For CCCC(C)Nc1nc(C)cc(NCCC(=O)Nc2ccccc2)n1 (stereo not given), the inhibition was 8.38%.
For CNCCNCc1ccc(-c2ccc(-c3nc4cc(C(F)(F)F)ccc4[nH]3)cc2)cc1, the inhibition was 3.17%.
For CCOC(=O)CCCCCNC[C@H](O)c1ccccc1, the inhibition was -0.8%.
Compound CC(=O)c1cccc(NC(=O)C2c3ccccc3C(=O)N(CC(C)C)C2c2cccs2)c1 (stereo not given) has an inhibition of 0.13%.
Compound CC(=O)N(Cc1ccc(CC(C)NCCc2cccc(Cl)c2)cc1)Cc1ccc(CC(C)NCCc2cccc(Cl)c2)cc1 (stereo not given) has an inhibition of 72.7%.
NCc1ccc(CNCc2cccc(-c3cccc(-c4nc5cc(F)ccc5[nH]4)c3)c2)cc1 showed an inhibition of 9.36%.
In the case of CCn1c(SCc2ccccc2)nc2c1c(=O)[nH]c(=O)n2C, the inhibition is reported as -0.05%.
With Cc1nc(-c2cccc(Nc3nccc(NCC(O)c4ccc(C(F)(F)F)cc4)n3)c2)cs1 (stereo not given) the inhibition was 1.67%.
c1cc(CNCCc2ccncc2)cc(-c2cccc(-c3nc4ccccc4[nH]3)c2)c1 gave an inhibition of 12.2%.
Work on CC1CN(Cc2ccc(-c3ccc(-c4nc5ccccc5[nH]4)cc3)cc2)CC(C)O1 (stereo not given) yielded an inhibition of 6.82%.
CCCCCCCCN1CCCN(C(=O)c2cccc(NC(=O)Nc3ccc4ccccc4c3)c2)CC1 was tested, and the inhibition was -0.59%.
With O=C(Nc1ccc(C(=O)Oc2ccc(-c3ccccc3)cc2)cc1)N[C@@H](Cc1ccc(O)cc1)C(=O)NC1CCN(Cc2ccc(O)cc2)C1 (stereo not given in full) the inhibition was 2.9%.
Cc1cc(Nc2ccc(O)cc2)nc2cccc(O)c12 was tested, and the inhibition was 0.79%.
Compound COc1cc(F)c2nccc([C@@H](O)CN3CCC(NCc4ccc5c(n4)NC(=O)CS5)C(F)C3)c2c1 (stereo not given in full) has an inhibition of 3.06%.
Compound Fc1cccc(Nc2nc(NCc3ccc(OCc4ccccc4)cc3)nc(Nc3cccc(F)c3)n2)c1 has an inhibition of 9.09%.
CCc1c[nH]c2c(N(c3ccccc3)S(C)(=O)=O)cc(C(=O)N[C@@H](Cc3ccccc3)[C@H](O)CNCc3cccc(C(F)(F)F)c3)cc12 was tested, and the inhibition was 1.54%.
CCN(CC)CCOc1ccc(C(O)(C#CC(O)(c2ccc(Br)cc2)c2ccc(OCCN(CC)CC)cc2)c2ccc(Br)cc2)cc1 (stereo not given) was tested, and the inhibition was 5%.
For c1cc2[nH]c(CCc3nc4cc(C5=NC6CCCCC6N5)ccc4[nH]3)nc2cc1C1=NC2CCCCC2N1 (stereo not given), the inhibition was 18.5%.
Compound O=c1cc(NCCCNC(CNCCc2ccccc2)c2cc(Br)cc(Br)c2)[nH]c2ccccc12 (stereo not given) has an inhibition of 3.4%.
Compound Oc1ccc2nc(NCCCc3ccccc3)nc(NCCc3ccccc3)c2c1 has an inhibition of 4.97%.
CC(C)(C)C(=O)Nc1ccc(N2CCN(C(c3ccccc3)c3ccccc3)CC2)c(Cl)c1 was tested, and the inhibition was 7.04%.
Work on CC(C)Oc1ccc(N2CCN(CCCCNC(=O)c3ccc(NC(=O)c4ccc(Cl)cc4)cc3)CC2)c(OC(C)C)c1 yielded an inhibition of 2.05%.
For CC1(C)NC(N)=NC(=N)N1OCCOc1cccc(C(F)(F)F)c1, the inhibition was 0.2%.
Work on c1ccc2c(Nc3ccc(OCCOCCOc4ccc(Nc5c6ccccc6nc6ccccc56)cc4)cc3)c3ccccc3nc2c1 yielded an inhibition of -1.87%.
In the case of Cc1oc(-c2cccc(Oc3ccccc3)c2)nc1CN(Cc1cnn(C)c1)C(C)C, the inhibition is reported as 1.15%.
